DRD3 agonist – qHTS of D3 Dopamine Receptor Agonist: qHTS | max activation, % | actives 0.58% (n = 410,000) | D3R DiscoveRx beta-arrestin cells, luminescence, 90 min; in the data active = max activation above about 30%; also: 0% is about no effect
Target sequence (P35462 whole entry, looked up): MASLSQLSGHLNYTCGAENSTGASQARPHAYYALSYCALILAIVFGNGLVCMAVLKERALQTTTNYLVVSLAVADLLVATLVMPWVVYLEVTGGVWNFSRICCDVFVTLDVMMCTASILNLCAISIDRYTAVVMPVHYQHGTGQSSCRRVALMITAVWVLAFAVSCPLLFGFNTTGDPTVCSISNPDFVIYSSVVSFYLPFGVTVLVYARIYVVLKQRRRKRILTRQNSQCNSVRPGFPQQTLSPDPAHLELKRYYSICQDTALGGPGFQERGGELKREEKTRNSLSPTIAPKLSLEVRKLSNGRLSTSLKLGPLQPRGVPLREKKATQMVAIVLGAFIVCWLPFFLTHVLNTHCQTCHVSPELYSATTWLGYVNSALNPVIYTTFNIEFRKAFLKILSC
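Agonist mode: compounds and dopamine controls were applied to plated cells for 90 min at 37 degrees C after an overnight attachment at 1500 cells/well. Luminescent read-out followed 30 - 60 minutes at room temperature with DiscoveRx detection reagent.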
KB-3-1 cytotox – qHTS assay for MDR1-selective chemotherapeutics: Primary screen using the parental adenocarcinoma cell KB-3-1; KB-3-1 viability, CellTiter-Glo ATP luminescence, 72 h; Potency, µM (series often up to 46.1 µM), most hits filed as cytotoxic; actives 1.4% (n = 400,000); AID 1347075, 2019; also: potency is read from the fitted curve at half-maximal effect; % is scaled to controls: 0 for no effect and ±100 for the full control effect; nearly all actives have a fitted effect of over 60% in size
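KB-3-1 parental drug-naive adenocarcinoma cells in DMEM/10% FBS, incubated 72 h at 37 C with pin-transferred compounds across a concentration series. Viability by CellTiter-Glo luminescence; concentration-response curves fitted after normalization.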
MCF10A rerep – A quantitative high throughput screen for small molecules that induce DNA re-replication in MCF 10a normal breast cells; actives 2.9% (n = 350,000); Potency, µM (series often up to 46.1 µM), inactives show at the highest dose activity, positive = re-replication, most hits filed as activators; MCF 10A DNA re-replication, Hoechst nuclear intensity, 48 h; AID 624296, 2012; also: potency is read from the fitted curve at half-maximal effect; % of control where 0% means no effect; nearly all actives have a fitted effect of over 50% in size
DRD3 antagonist – qHTS of D3 Dopamine Receptor Antagonist: qHTS | D3R cells, DiscoveRx beta-arrestin luminescence, antagonist mode; active compounds read low | actives 2.5% (n = 360,000) | max response, negative = inhibition, % | AID 652054, 2013 | D(3) dopamine receptor (Homo sapiens), P35462; in the data active = max response below about -50%; inconclusive = no clear call, values can overlap the other calls; also: % is scaled to controls: 0 for no effect and ±100 for the full control effect
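Cells expressing the human receptor were seeded at 1500 cells/well, incubated overnight at 37 degrees C in 5% CO2, then exposed to library compounds with dopamine controls for 90 minutes at 37 degrees C before luminescent detection.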
KB-V1 MDR tox – qHTS assay for MDR1-selective chemotherapeutics: Primary screen using the drug-selected MDR subline cells KB-V1; KB-V1 MDR cells viability, CellTiter-Glo, 72 h; Potency, µM (doses to about 46.1 µM), most hits filed as cytotoxic; actives 3.4% (n = 400,000); AID 1347076, 2019; also: potency is read from the fitted curve at half-maximal effect; % is scaled to controls: 0 for no effect and ±100 for the full control effect; nearly all actives have a fitted effect of over 60% in size
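In this primary screen, KB-V1 cells overexpressing P-gp are incubated with library compounds (lowest to highest concentration) for 72 h at 37 degrees C before a luminescent ATP viability read.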
SW480 rereplic – A quantitative high throughput screen for small molecules that induce DNA re-replication in SW480 colon adenocarcinoma cells. SW480 DNA re-replication, Hoechst DNA content imaging, 48 h. Potency, µM (highest dose often 46.1 µM), for inactives: at the highest dose re-replication activation, actives largely listed as activators. actives 1.8% (n = 340,000). AID 624297, 2012; also: potency is read from the fitted curve at half-maximal effect; % of control where 0% means no effect; nearly all actives have a fitted effect of over 55% in size
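Cells (250 per well) received 23 nL compound or DMSO by pin tool and were kept 48 hr at 37 C, 5% CO2. Nuclei were then stained with Hoechst for 40 min and scanned for DNA content.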
An asterisk follows results filed as active; i = inactive; ? = inconclusive; . = not tested or not shown. Rows were chosen to be rich in hits. Some 8.9% of all compounds tested hit in one or more screens of this group. Unless noted, calls follow the shape of the dose curve; as a rule, active = well fitted curve in the direction sought with a large enough effect; inconclusive = small, poorly fitted or top-dose-only effect, or another doubt; inactive = no such curve, though single readings can be large; an effect the other way counts as inactive or inconclusive.

SMILES	DRD3 agonist	KB-3-1 cytotox	MCF10A rerep	DRD3 antagonist	KB-V1 MDR tox	SW480 rereplic
O=C(CSc1nnnn1Cc1ccccc1)c1ccccc1	-2	i	3%	-58*	i	3%
CC(=O)n1cc(N(C(=O)CCl)c2ccccc2)c2ccccc21	-8	?	16µM*	-17	?	1.6µM*
Cc1ccc(C2=CC(c3ccc(N(C)C)cc3)n3nnnc3N2)cc1 (configuration not stated)	0	i	23µM*	24	i	?
O=C(Nc1nc2ccc(F)cc2s1)c1ccc([N+](=O)[O-])o1	-9	?	.	-57*	?	.
CN(c1ccccc1)S(=O)(=O)c1cccc(NC(=O)c2ccncc2)c1	1	?	3%	4	i	-8%
CC1CCCCN1C(=O)CSc1ccc(-c2ccc(F)cc2)nn1 (configuration not stated)	9	i	-1%	-9	12µM*	-3%
O=C(Cn1nc(Cc2ccncc2)c2ccccc2c1=O)Nc1cccc(C(F)(F)F)c1	-2	.	.	.	.	.
Cc1ccccc1CSCCNC(=O)CN(c1ccccc1)S(=O)(=O)N(C)C	-3	?	.	.	16µM*	.
Cc1nnc(N/N=C/c2cc([N+](=O)[O-])c(N3CCC(C)CC3)cc2N2CCC(C)CC2)n1N	-9	i	?	?	23µM*	?
Cc1cc2cc(C#N)c(SCC(=O)Nc3nonc3C)nc2cc1C	-4	i	15µM*	-17	i	?
COCc1cc(/C=N\NC(=O)Cc2ccc(Cl)cc2)ccc1OC	-18	i	4%	-17	i	0%
Cc1ccc(C2CN(C)C3(C(=O)Nc4ccccc43)C23COc2ccccc2C3=O)cc1 (configuration not stated)	-1	?	?	-1	21µM*	?
CCCN(CCC)CC(O)Cn1cc(/C=C/C(=O)c2cccs2)c2ccccc21 (configuration not stated)	-24	?	?	-5	?	16µM*
Cc1cc(Br)ccc1NC(=O)CNC(=O)Cn1ncc(Cl)c(Cl)c1=O	-15	5.2µM*	1.2µM*	-83*	?	?
Cc1noc(C)c1COc1cccc(C(=O)Nc2ccc3c(c2)OCO3)c1	-6	?	?	-3	?	46%
c1ccc(CCCN2CCOCC2)cc1	-14	i	5%	-7	?	0%
CC1(C)C(=O)C=CC(=O)C(C)(C)C(=O)C=CC(=O)C(C)(C)C2=CC=C(O2)C(C)(C)C(=O)C=CC1=O	-6	?	7.3µM*	-24	i	?
Cc1cccc(N=C2NC(=O)/C(=C/c3cccn3C)S2)c1C	8	i	?	-18	?	-58%
O=C(Nc1cccnc1)c1ccc(COc2ccccc2Cl)o1	-4	?	26%	-15	?	0%
COc1ccc(-c2c(C)nn3c(N)c(C#N)cnc23)cc1OC	9	i	-1%	15	9.2µM*	-5%
Cc1c(C(=O)NCc2cccnc2)oc2ccc(S(=O)(=O)N3CCCCCC3)cc12	2	?	1%	21	5.2µM*	-2%
Cc1cc(C)cc(NC(=O)Nc2ccc(NC(=O)c3ccccc3O)cc2)c1	-7	i	18µM*	13	i	21µM*
O=C(NCCc1ccccc1)c1nc2c(nnn2Cc2ccccc2Cl)c(=O)[nH]1	7	i	48%	31	15µM*	-6%
COc1ccccc1CN(Cc1nc2ccccc2c(=O)[nH]1)C(=O)Nc1ccc(C)cc1	0	i	2%	8	21µM*	1%
O=C(c1cccs1)N1CCc2c([nH]c3ccccc23)C1c1ccc(Cl)cc1 (configuration not stated)	-6	12µM*	?	-53*	12µM*	?
SMILES	DRD3 agonist	KB-3-1 cytotox	MCF10A rerep	DRD3 antagonist	KB-V1 MDR tox	SW480 rereplic
CCSc1nc2sc3c(c2c(=O)[nH]1)CCc1ccccc1-3	2	i	?	-11	i	?
COC(=O)c1ccccc1NC(=O)c1c(C)oc2ncn(C)c(=O)c12	2	i	.	.	i	.
CCOc1ccc2[nH]c(=O)c(CN(Cc3ccccc3OC)C(=O)c3ccccc3)cc2c1	-6	5.2µM*	21µM*	21	4.6µM*	?
CNCCOc1ccccc1-c1ccccc1	-1	i	3%	?	i	0%
O=C(O)CCSc1nnc(CNc2ccc(Cl)cc2)n1Cc1ccccc1	-8	i	1%	-5	i	0.23µM*
CN1CC(c2ccccc2)C(c2ccc(Cl)cc2)=N1 (configuration not stated)	-11	i	0%	-13	i	-6%
COC(=O)c1ccc(Cn2c(C)c(C(=O)Nc3cccc(Oc4ccccc4)c3)sc2=O)o1	4	?	.	14	12µM*	.
Cc1oc(-c2nc3ccccc3n2C)cc1C(=O)c1ccccc1	3	i	?	-60*	?	?
CC(C)OCCCn1c(SCc2ccccc2C#N)nc2c(sc3ccccc32)c1=O	-4	i	.	.	i	.
CC(=O)OCC1O[C@@H](O[C@@H]2C[C@H]3C(C)(C)[C@H](OC(C)=O)CC[C@]3(C)[C@H]3CC[C@]45C[C@]4(CC[C@H]5[C@@H](C)C[C@@H](O)[C@H](O)C(C)(C)O)[C@@]32C)[C@H](O)[C@@H](O)[C@@H]1O (some centres not stated)	.	.	7.3µM*	.	.	21µM*
NC1=NC2(CCN(Cc3ccccc3)CC2)n2c(nc3ccccc32)N1	-9	i	1%	-75*	i	-13%

Screening results (PubChem BioAssay)
